Assay outcomes: PubChem, several laboratories
PrPC surface inh: inhibitors of human cell surface prion protein PrPC, primary screen, cell-based, TR-FRET | AID 720596, 2013 | TR-FRET read-out | inhibition, % at 13.8 µM | 370,000 compounds, 0.43% hits; in the data active means inhibition above about 24%; further: 0% = median of the test wells and 100% = reference compound wells
CCHF vOTU inh-1: CCHFV vOTU protease inhibitors, primary screen, biochemical, Pep-AMC substrate, fluorescence. Crimean-Congo hemorrhagic fever virus L polyprotein viral ovarian tumor (vOTU) protease …. AID 651958, 2012. 370,000 compounds, 0.55% hits. inhibition, % at 11.5 µM; further: 0% = vehicle wells with enzyme and 100% = no enzyme wells
SARS 3CLpro inh: SARS-CoV 3CLpro protease inhibitors, primary screen, biochemical, quenched FRET. Replicase polyprotein 1ab (Severe acute respiratory syndrome coronavirus), P0C6X7. recombinant SARS-CoV 3CLpro, quenched FRET peptide cleavage. inhibition, % at 6 µM. 290,000 compounds, 0.14% hits. AID 1706, 2009; in the data active means inhibition above about 12%
PrP 5UTR inh: inhibition of PrP 5' UTR reporter expression | cell-based PrP 5' UTR mRNA reporter, plate reader | inhibition, % (test concentration not listed) | 340,000 compounds, 0.35% hits | AID 488862, 2010; in the data active means inhibition above about 52%; further: 0 = median of the neutral control wells
PrP 5UTR single: prion 5' UTR mRNA inhibition, cherry-pick retest. shares compounds with PrP 5UTR inh. 1,100 compounds, 48% hits. cell-based prion protein 5' UTR reporter, plate reader. inhibition, % at 2.5 µM; in the data active means inhibition above about 54%
CCHF vOTU inh-2: CCHFV vOTU protease inhibitors, confirmation, biochemical, Pep-AMC substrate, fluorescence. shares compounds with CCHF vOTU inh-1. Recombinant CCHFV vOTU. inhibition, % at 11.5 µM. 1,900 compounds, 17% hits. AID 686976, 2013
PrPC TRFRET cf: confirmation of inhibitors of cell surface human prion protein, confirmation, cell-based, TR-FRET; shares compounds with PrPC surface inh; cell surface PrPC level; inhibition, % at 13.8 µM; 1,500 compounds, 65% hits; AID 743200, 2013; in the data active means inhibition above about 25%
LD9 cytotox: cytotoxicity in LD9 cells, cytotoxicity control for cell surface PrPc inhibitor project, cell-based, luminescence, high throughput; shares compounds with PrPC surface inh; luminescence viability; inhibition, % at 13.8 µM; 1,500 compounds, 29% hits; AID 743201, 2013; in the data active means inhibition above about 9.5%
Active calls of the source: *; · = no result shown. Compounds with a hit are over-represented: about 1.3% of the library has one in this group of screens. Unless noted, no stated cut-off is given here; in the data, active means inhibition above about 30%; inactive means the rest.

SMILES	PrPC surface inh	CCHF vOTU inh-1	SARS 3CLpro inh	PrP 5UTR inh	PrP 5UTR single	PrPC TRFRET cf	LD9 cytotox	others
COc1cccc(N2CCN(C(=O)c3ccc(CS(=O)c4ccccc4Cl)o3)CC2)c1 (stereo unspecified)	6	11	-1	35	·	·	·
CCc1ccc(/C=N/NC(=O)c2c[nH]c3ccccc23)s1	-1	12	0	-46	·	·	·
Cc1cc(NC2=CC(=O)C(=O)c3ccccc32)no1	-10	81*	·	77*	-2	·	·	CCHF vOTU inh-2=96*
COC(=O)C12OCC34C(CC5C(C)=C(O)C(=O)CC5(C)C3C(O)C1O)OC(=O)C(OC(=O)/C=C(\C)C(C)C)C24 (stereo unspecified)	100*	4	·	93*	92*	100*	47*
CCCN1C(=O)/C(=N\OCC(=O)Nc2ccc(C(C)C)cc2)c2ccccc21	-11	-2	2	-33	·	·	·
COC(=O)C12OCC34C(CC5C(C)=C(O)C(=O)CC5(C)C3C(O)C1O)OC(=O)C(OC(=O)C=C(C)C)C24 (stereo unspecified)	100*	5	·	83*	86*	101*	35*
CC1=CC2OC3CC4OC(=O)C=CC=CC(C(C)O)OCC(O)C(C)CC(=O)OCC2(CC1O)C4(C)C31CO1 (stereo unspecified)	88*	5	·	95*	95*	99*	60*
O=C(O)c1ccc(N/N=C/c2ccc3nccnc3c2)cc1	-33	8	-1	84*	85*	·	·
COc1ccc(Oc2c(OC)cc([N+](=O)[O-])c3ncccc23)cc1	-8	4	·	3	·	·	·
COc1ccc(CC2NCC(O)C2OC(C)=O)cc1 (stereo unspecified)	94*	-2	·	77*	95*	99*	51*
O=C(COc1ccc(S(=O)(=O)NC2CCCCC2)cc1Cl)NCc1cccnc1	4	8	0	-18	·	·	·
CCc1cc2cccc(C)c2nc1SCC(=O)NC1CCCC1	5	-17	7	-20	·	·	·
CC(=O)OC1C(=O)OCC23CCC4(C)OC4C2OC2CC(OC(=O)C=CC=CC(=O)OCCC1C)C3(C)C21CO1 (stereo unspecified)	92*	5	·	94*	95*	98*	63*
CC(=O)OC1(C)CC(C)C(=O)C(C(O)CC2CC(=O)NC(=O)C2)C1 (stereo unspecified)	91*	6	·	63*	96*	101*	55*
Cc1ccc(S(=O)(=O)Nc2ccccn2)c(C)c1	-10	-7	·	·	·	·	·
COc1ccc(C(CNC(=O)C(CCSC)NC(=O)c2ccccc2Cl)N2CCCC2)cc1 (stereo unspecified)	-13	-1	·	-8	·	·	·
CC(=O)OC(C)(C)/C=C/C(=O)C(C)(O)C1[C@H](O)C[C@@]2(C)C3CC=C4C(CC[C@@H](O)C4(C)C)[C@]3(CO)C(=O)C[C@]12C (stereo partly specified)	30*	3	10	81*	90*	33*	3
COc1cccc(C2c3[nH]c4ccccc4c3CCN2C(=O)Cn2cncn2)c1OC (stereo unspecified)	0	-5	1	-32	·	·	·
Cc1ccc(S(=O)(=O)NC2CCSC2=O)cc1C (stereo unspecified)	6	6	·	75*	-7	·	·
O=[N+]([O-])c1cc(C(F)(F)F)ccc1NCCc1c[nH]c2ccc(O)cc12	-10	23	0	-28	·	·	·
CC1=C(N2CC2)C(=O)C(CO)=C(N2CC2)C1=O	-39	35*	·	98*	97*	·	·	CCHF vOTU inh-2=5
